# Measurements as given in PubChem BioAssay (NCI).
# Values joined by “and” are separate entries in the source; they are usually repeats but may differ in a detail not shown here. Equal entries are not always repeated. About 79,000 compounds went through this panel and 15% of them were active in at least one assay; those are over-represented in the sample as a whole. More than one record can exist for a structure, and the calls need not agree. Active and inactive are the calls of the source. Rule as the data show it: active = growth inhibition above about 70%; inactive = the rest.
# How the values were obtained:
# [1] = NCI Yeast Anticancer Drug Screen. Data for the rad52 strain (AID 147);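 also: 0% = growth of vehicle-treated control cultures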; conditions: S. cerevisiae rad52 mutant growth inhibition, stronger effect = higher value
# Procedure, shortened: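 Vehicle-treated cultures served as the reference for growth inhibition of compound-exposed yeast bearing a DNA repair mutation.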
# [2] = NCI Yeast Anticancer Drug Screen. Data for the wt1 strain (AID 149);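 also: 0% = growth of vehicle-treated wt1 cultures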; conditions: S. cerevisiae wt1 strain (SPY 50644) growth inhibition, stronger effect = higher value
# Procedure, shortened: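 wt1 strain grown with compound or vehicle; inhibition taken from the growth difference.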
# [3] = NCI Yeast Anticancer Drug Screen. Data for the mgt1 strain (AID 153); conditions: S. cerevisiae mgt1 mutant growth inhibition, stronger effect = higher value
# Procedure, shortened: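 mgt1 strain exposed; growth vs vehicle control recorded as inhibition.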
# [4] = NCI Yeast Anticancer Drug Screen. Data for the mec2-1 strain (AID 157); conditions: S. cerevisiae mec2-1 strain, stronger effect = higher value
# Procedure, shortened: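 Vehicle-treated cultures served as reference for growth inhibition of compound-exposed mec2-1 yeast.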
# [5] = NCI Yeast Anticancer Drug Screen. Data for the rad14 strain (AID 159);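 also: 0% = growth of vehicle-treated control cultures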; conditions: S. cerevisiae rad14 strain growth inhibition, stronger effect = higher value
# Procedure, shortened: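 DNA repair-defective yeast, compound-exposed; % growth inhibition derived by comparison with vehicle-treated controls.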
# [6] = NCI Yeast Anticancer Drug Screen. Data for the sgs1 mgt1 strain (AID 161);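 also: 0% = growth of cultures given vehicle only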; conditions: S. cerevisiae sgs1 mgt1 strain, stronger effect = higher value
# Procedure, shortened: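 Mutant yeast exposed to compound; growth scored against vehicle-only wells.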
# [7] = NCI Yeast Anticancer Drug Screen. Data for the CLN2oe strain (AID 163);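 also: 0% = growth of vehicle-only control cultures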; conditions: S. cerevisiae CLN2oe strain, stronger effect = higher value
# Procedure, shortened: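 Inhibition relative to vehicle-treated yeast is reported. Cells: strain with genetic alteration in cell-cycle control, grown with compound.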
# [8] = NCI Yeast Anticancer Drug Screen. Data for the cln2 rad14 strain (AID 165);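 also: 0% = growth equal to vehicle treated cultures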; conditions: S. cerevisiae cln2 rad14 strain, stronger effect = higher value
# Procedure, shortened: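 Each compound was tested on cln2 rad14 yeast. Inhibition of growth was calculated against vehicle-exposed controls.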
# [9] = NCI Yeast Anticancer Drug Screen. Data for the bub3 strain (AID 167); conditions: S. cerevisiae bub3 mutant strain, stronger effect = higher value
# Procedure, shortened: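 In this screen, a yeast mutant lacking normal mitotic checkpoint function is challenged with compound. Relative growth versus vehicle gives the inhibition value.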
# [10] = NCI Yeast Anticancer Drug Screen. Data for the wt2 strain (AID 169);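 also: 0% = growth of vehicle-treated yeast cultures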; conditions: S. cerevisiae wt2 strain growth inhibition, stronger effect = higher value
# Procedure, shortened: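 Inhibition of yeast growth was determined after compound treatment, normalised to controls receiving only vehicle.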
# [11] = NCI Yeast Anticancer Drug Screen. Data for the mlh1 strain (AID 171);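 also: 0% = growth of vehicle-treated control cultures of the same strain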; conditions: S. cerevisiae mlh1 strain growth inhibition, stronger effect = higher value
# Procedure, shortened: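 Vehicle-normalised growth inhibition of a repair- or checkpoint-altered yeast strain following compound treatment.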
# [12] = NCI Yeast Anticancer Drug Screen. Data for the sgs1 strain (AID 173);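 also: 0% = growth of vehicle-only control cultures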; conditions: S. cerevisiae sgs1 mutant, stronger effect = higher value
# Procedure, shortened: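 Screen format: yeast with repair or checkpoint alterations, compound exposure, growth read relative to vehicle.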
# [13] = NCI Yeast Anticancer Drug Screen. Data for the mlh1 rad18 strain (AID 175); conditions: S. cerevisiae mlh1 rad18 strain growth inhibition, stronger effect = higher value
# Procedure, shortened: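 Vehicle-treated cultures served as the reference for growth inhibition in a yeast strain carrying DNA damage repair alterations exposed to each compound.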
# [14] = NCI Yeast Anticancer Drug Screen. Data for the rad18 strain (AID 177); conditions: S. cerevisiae rad18 mutant growth inhibition, stronger effect = higher value
# Procedure, shortened: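 Test articles were incubated with altered yeast defective in DNA damage repair. Results are given as inhibition of growth versus vehicle.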
# [15] = NCI Yeast Anticancer Drug Screen. Data for the rad50 strain (AID 155);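 also: 0% = growth of vehicle-only cultures of the same strain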; conditions: S. cerevisiae rad50 strain growth inhibition, stronger effect = higher value
# Procedure, shortened: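 DNA repair mutant yeast, compound exposure, growth read-out; inhibition is taken relative to vehicle.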
# [16] = at 5.0 µM (retest, dose inferred, filed as 0.5)
# [17] = at 50.0 µM (retest, dose inferred, filed as 5.0)
compound,measurement,setting,value
C/C=C/SC(=Nc1ccccc1)Nc1ccccc1,growth inhibition,[1]; at 1.2 µM,-3% (inactive)
same,growth inhibition,[1]; at 3.7 µM,-5% (inactive)
same,growth inhibition,[1]; at 11.0 µM,-6% (inactive)
same,growth inhibition,[1]; at 33.0 µM,-6% (inactive)
same,growth inhibition,[1]; at 100.0 µM,99% (active)
same,growth inhibition,[2]; at 1.2 µM,-3% (inactive)
same,growth inhibition,[2]; at 3.7 µM,0% (inactive)
same,growth inhibition,[2]; at 11.0 µM,-7% (inactive)
same,growth inhibition,[2]; at 33.0 µM,-15% (inactive)
same,growth inhibition,[2]; at 100.0 µM,97% (active)
same,growth inhibition,[3]; at 1.2 µM,-6% (inactive)
same,growth inhibition,[3]; at 3.7 µM,-8% (inactive)
same,growth inhibition,[3]; at 11.0 µM,-9% (inactive)
same,growth inhibition,[3]; at 33.0 µM,-13% (inactive)
same,growth inhibition,[3]; at 100.0 µM,98% (active)
same,growth inhibition,[4]; at 1.2 µM,-6% (inactive)
same,growth inhibition,[4]; at 3.7 µM,-5% (inactive)
same,growth inhibition,[4]; [16],-9% (inactive)
same,growth inhibition,[4]; at 11.0 µM,-9% (inactive)
same,growth inhibition,[4]; at 33.0 µM,-8% (inactive)
same,growth inhibition,[4]; [17],67% (inactive)
same,growth inhibition,[4]; at 50.0 µM,49.2% (inactive)
same,growth inhibition,[4]; at 100.0 µM,98% (active)
same,growth inhibition,[5]; at 1.2 µM,-4% (inactive)
same,growth inhibition,[5]; at 3.7 µM,-4% (inactive)
same,growth inhibition,[5]; at 11.0 µM,-5% (inactive)
same,growth inhibition,[5]; at 33.0 µM,-4% (inactive)
same,growth inhibition,[5]; at 100.0 µM,99% (active)
same,growth inhibition,[6]; [16],-5% (inactive)
same,growth inhibition,[6]; [17],71% (active)
same,growth inhibition,[6]; at 50.0 µM,90.8% (active)
same,growth inhibition,[7]; at 1.2 µM,-9% (inactive)
same,growth inhibition,[7]; at 3.7 µM,-18% (inactive)
same,growth inhibition,[7]; at 11.0 µM,-15% (inactive)
same,growth inhibition,[7]; at 33.0 µM,-24% (inactive)
same,growth inhibition,[7]; at 100.0 µM,97% (active)
same,growth inhibition,[8]; [16],2% (inactive)
same,growth inhibition,[8]; [17],33% (inactive)
same,growth inhibition,[8]; at 50.0 µM,2.3% (inactive)
same,growth inhibition,[9]; at 1.2 µM,10% (inactive)
same,growth inhibition,[9]; at 3.7 µM,8% (inactive)
same,growth inhibition,[9]; [16],10% (inactive)
same,growth inhibition,[9]; at 11.0 µM,7% (inactive)
same,growth inhibition,[9]; at 33.0 µM,-12% (inactive)
same,growth inhibition,[9]; [17],36% (inactive)
same,growth inhibition,[9]; at 50.0 µM,92.5% (active)
same,growth inhibition,[9]; at 100.0 µM,98% (active)
same,growth inhibition,[10]; at 1.2 µM,-3% (inactive)
same,growth inhibition,[10]; at 3.7 µM,-3% (inactive)
same,growth inhibition,[10]; at 11.0 µM,-7% (inactive)
same,growth inhibition,[10]; at 33.0 µM,-9% (inactive)
same,growth inhibition,[10]; at 100.0 µM,98% (active)
same,growth inhibition,[11]; at 1.2 µM,-4% (inactive)
same,growth inhibition,[11]; at 3.7 µM,-3% (inactive)
same,growth inhibition,[11]; at 11.0 µM,-6% (inactive)
same,growth inhibition,[11]; at 33.0 µM,-5% (inactive)
same,growth inhibition,[11]; at 100.0 µM,98% (active)
same,growth inhibition,[12]; at 1.2 µM,-4% (inactive)
same,growth inhibition,[12]; at 3.7 µM,-5% (inactive)
same,growth inhibition,[12]; at 11.0 µM,-7% (inactive)
same,growth inhibition,[12]; at 33.0 µM,-3% (inactive)
same,growth inhibition,[12]; at 100.0 µM,98% (active)
same,growth inhibition,[13]; [16],-10% (inactive)
same,growth inhibition,[13]; [17],70% (active)
same,growth inhibition,[13]; at 50.0 µM,66.3% (inactive)
same,growth inhibition,[14]; at 1.2 µM,-2% (inactive)
same,growth inhibition,[14]; at 3.7 µM,-5% (inactive)
same,growth inhibition,[14]; at 11.0 µM,-8% (inactive)
same,growth inhibition,[14]; at 33.0 µM,-9% (inactive)
same,growth inhibition,[14]; at 100.0 µM,98% (active)
O=c1[nH]c2ccc(Cl)cc2o1,growth inhibition,[1]; at 1.2 µM,-14% (inactive)
same,growth inhibition,[1]; at 3.7 µM,-10% (inactive)
same,growth inhibition,[1]; at 11.0 µM,-11% (inactive)
same,growth inhibition,[1]; at 33.0 µM,-13% (inactive)
same,growth inhibition,[1]; at 100.0 µM,-1% (inactive)
same,growth inhibition,[2]; at 1.2 µM,-30% (inactive)
same,growth inhibition,[2]; at 3.7 µM,-28% (inactive)
same,growth inhibition,[2]; at 11.0 µM,-33% (inactive)
same,growth inhibition,[2]; at 33.0 µM,-32% (inactive)
same,growth inhibition,[2]; at 100.0 µM,-23% (inactive)
same,growth inhibition,[3]; at 1.2 µM,-45% (inactive)
same,growth inhibition,[3]; at 3.7 µM,-37% (inactive)
same,growth inhibition,[3]; at 11.0 µM,-28% (inactive)
same,growth inhibition,[3]; at 33.0 µM,-33% (inactive)
same,growth inhibition,[3]; at 100.0 µM,-23% (inactive)
same,growth inhibition,[15]; at 1.2 µM,-31% (inactive)
same,growth inhibition,[15]; at 3.7 µM,-23% (inactive)
same,growth inhibition,[15]; [16],47% (inactive) and 1% (inactive)
same,growth inhibition,[15]; at 11.0 µM,-17% (inactive)
same,growth inhibition,[15]; at 33.0 µM,-19% (inactive)
same,growth inhibition,[15]; [17],98% (active) and 64% (inactive)
same,growth inhibition,[15]; at 50.0 µM,15.6% (inactive) and 15.7% (inactive)
same,growth inhibition,[15]; at 100.0 µM,-18% (inactive)
same,growth inhibition,[4]; at 1.2 µM,-62% (inactive)
same,growth inhibition,[4]; at 3.7 µM,-70% (inactive)
same,growth inhibition,[4]; [16],48% (inactive) and -3% (inactive)
same,growth inhibition,[4]; at 11.0 µM,-60% (inactive)
same,growth inhibition,[4]; at 33.0 µM,-47% (inactive)
same,growth inhibition,[4]; [17],93% (active) and 68% (inactive)
same,growth inhibition,[4]; at 50.0 µM,3.9% (inactive) and 2.1% (inactive)
same,growth inhibition,[4]; at 100.0 µM,-53% (inactive)
same,growth inhibition,[5]; at 1.2 µM,-44% (inactive)
same,growth inhibition,[5]; at 3.7 µM,-38% (inactive)
same,growth inhibition,[5]; at 11.0 µM,-28% (inactive)
same,growth inhibition,[5]; at 33.0 µM,-35% (inactive)
same,growth inhibition,[5]; at 100.0 µM,-32% (inactive)
same,growth inhibition,[6]; [16],6% (inactive) and 1% (inactive)
same,growth inhibition,[6]; [17],20% (inactive) and 51% (inactive)
same,growth inhibition,[6]; at 50.0 µM,15.4% (inactive) and -2.75% (inactive)
same,growth inhibition,[7]; at 1.2 µM,-25% (inactive)
same,growth inhibition,[7]; at 3.7 µM,-26% (inactive)
same,growth inhibition,[7]; at 11.0 µM,-30% (inactive)
same,growth inhibition,[7]; at 33.0 µM,-34% (inactive)
same,growth inhibition,[7]; at 100.0 µM,-15% (inactive)
same,growth inhibition,[8]; [16],46% (inactive) and 2% (inactive)
same,growth inhibition,[8]; [17],53% (inactive) and 43% (inactive)
same,growth inhibition,[8]; at 50.0 µM,23.1% (inactive) and -1.85% (inactive)
same,growth inhibition,[9]; at 1.2 µM,-15% (inactive)
same,growth inhibition,[9]; at 3.7 µM,-1% (inactive)
same,growth inhibition,[9]; [16],57% (inactive) and 20% (inactive)
same,growth inhibition,[9]; at 11.0 µM,7% (inactive)
same,growth inhibition,[9]; at 33.0 µM,71% (active)
same,growth inhibition,[9]; [17],92% (active) and 96% (active)
same,growth inhibition,[9]; at 50.0 µM,87.3% (active) and 92% (active)
same,growth inhibition,[9]; at 100.0 µM,92% (active)
same,growth inhibition,[10]; at 1.2 µM,-27% (inactive)
same,growth inhibition,[10]; at 3.7 µM,-27% (inactive)
same,growth inhibition,[10]; at 11.0 µM,-31% (inactive)
same,growth inhibition,[10]; at 33.0 µM,-27% (inactive)
same,growth inhibition,[10]; at 100.0 µM,-6% (inactive)
same,growth inhibition,[11]; at 1.2 µM,-41% (inactive)
same,growth inhibition,[11]; at 3.7 µM,-33% (inactive)
same,growth inhibition,[11]; at 11.0 µM,-56% (inactive)
same,growth inhibition,[11]; at 33.0 µM,-41% (inactive)
same,growth inhibition,[11]; at 100.0 µM,-27% (inactive)
same,growth inhibition,[12]; at 1.2 µM,-36% (inactive)
same,growth inhibition,[12]; at 3.7 µM,-47% (inactive)
same,growth inhibition,[12]; at 11.0 µM,-48% (inactive)
same,growth inhibition,[12]; at 33.0 µM,-34% (inactive)
same,growth inhibition,[12]; at 100.0 µM,-22% (inactive)
same,growth inhibition,[13]; [16],52% (inactive) and 1% (inactive)
same,growth inhibition,[13]; [17],92% (active) and 32% (inactive)
same,growth inhibition,[13]; at 50.0 µM,24.9% (inactive) and -2.65% (inactive)
same,growth inhibition,[14]; at 1.2 µM,-39% (inactive)
same,growth inhibition,[14]; at 3.7 µM,-34% (inactive)
same,growth inhibition,[14]; at 11.0 µM,-46% (inactive)
same,growth inhibition,[14]; at 33.0 µM,-38% (inactive)
same,growth inhibition,[14]; at 100.0 µM,-21% (inactive)
